Holding throughout (experiment): DAPPL (digital affinity profiling via proximity ligation, sequencing); 10 mM Tris-HCl pH 7.5, 50 mM NaCl, 1 mM DTT, 4% glycerol, room temperature, 30 min; GST-TFs on glutathione beads, 16-mer random dsDNA library, 0.1% formaldehyde crosslink after washing; high values mean tight binding
Holding throughout (details): protein: recombinant; tags: N-terminal GST; dsDNA, one strand shown

Assay [1] concerns the target T1, ELK1 (Homo sapiens, UniProt P19419 1-428).
T1 sequence: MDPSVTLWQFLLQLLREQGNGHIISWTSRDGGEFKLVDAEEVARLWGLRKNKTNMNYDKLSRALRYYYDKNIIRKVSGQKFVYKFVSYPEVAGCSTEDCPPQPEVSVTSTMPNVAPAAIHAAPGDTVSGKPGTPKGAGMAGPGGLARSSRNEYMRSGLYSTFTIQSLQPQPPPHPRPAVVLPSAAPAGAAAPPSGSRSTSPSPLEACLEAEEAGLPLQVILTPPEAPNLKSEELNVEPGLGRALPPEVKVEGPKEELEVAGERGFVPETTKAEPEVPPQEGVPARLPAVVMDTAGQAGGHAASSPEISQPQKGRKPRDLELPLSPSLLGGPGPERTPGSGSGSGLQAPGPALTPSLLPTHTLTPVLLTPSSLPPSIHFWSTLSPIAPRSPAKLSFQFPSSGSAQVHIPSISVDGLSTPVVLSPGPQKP
Summed up: (§1)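 A tag-only sample was pooled with DNA-barcoded human transcription factors that had been expressed in yeast as GST fusions and captured on glutathione beads. The pools were incubated for 30 min at room temperature with 200 nmole of a random double-stranded 16-mer DNA library in Tris/NaCl/DTT/glycerol buffer, then washed, crosslinked with 0.1% formaldehyde, proximity-ligated (BsaI/T4 ligase, 1 h, 37 °C), PCR-amplified and sequenced on an Illumina NextSeq500. Binding signal is each hexamer's read frequency for a factor divided by its frequency for the tag-only sample.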

Assay [2] addresses T2, GABPA (Homo sapiens, UniProt Q06546 1-454).
T2 sequence: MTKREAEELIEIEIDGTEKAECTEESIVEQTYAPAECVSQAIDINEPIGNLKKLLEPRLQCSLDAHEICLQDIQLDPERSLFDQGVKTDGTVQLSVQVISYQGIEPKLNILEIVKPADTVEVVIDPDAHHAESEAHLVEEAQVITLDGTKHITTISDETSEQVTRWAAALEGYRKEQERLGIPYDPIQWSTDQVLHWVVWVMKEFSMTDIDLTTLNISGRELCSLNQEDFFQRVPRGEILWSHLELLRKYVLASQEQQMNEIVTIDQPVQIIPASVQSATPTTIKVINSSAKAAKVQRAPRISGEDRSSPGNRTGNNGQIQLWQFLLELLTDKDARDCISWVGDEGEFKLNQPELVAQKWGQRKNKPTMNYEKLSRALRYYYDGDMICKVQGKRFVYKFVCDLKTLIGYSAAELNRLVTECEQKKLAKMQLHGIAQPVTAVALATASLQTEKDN
Summed up: as §1

The target in assay [3] is T3, ERG (Homo sapiens, UniProt P11308 1-479).
T3 sequence: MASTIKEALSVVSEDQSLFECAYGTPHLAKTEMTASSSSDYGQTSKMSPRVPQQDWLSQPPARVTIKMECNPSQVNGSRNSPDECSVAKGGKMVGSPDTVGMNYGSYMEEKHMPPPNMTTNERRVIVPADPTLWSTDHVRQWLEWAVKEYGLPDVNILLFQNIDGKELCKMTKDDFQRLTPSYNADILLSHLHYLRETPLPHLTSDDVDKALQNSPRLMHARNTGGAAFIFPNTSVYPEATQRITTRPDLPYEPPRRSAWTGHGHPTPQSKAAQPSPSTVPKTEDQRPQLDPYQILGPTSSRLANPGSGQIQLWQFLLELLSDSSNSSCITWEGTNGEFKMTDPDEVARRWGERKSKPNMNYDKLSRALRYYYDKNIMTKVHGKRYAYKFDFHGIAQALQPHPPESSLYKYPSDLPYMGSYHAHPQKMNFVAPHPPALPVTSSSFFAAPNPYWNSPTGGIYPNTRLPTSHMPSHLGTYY
The gist of the method:
as §1

The target in assay [4] is ELF1 (Homo sapiens, UniProt P32519 1-619). Summed up: as §1
Sequence of ELF1 (P32519 whole entry): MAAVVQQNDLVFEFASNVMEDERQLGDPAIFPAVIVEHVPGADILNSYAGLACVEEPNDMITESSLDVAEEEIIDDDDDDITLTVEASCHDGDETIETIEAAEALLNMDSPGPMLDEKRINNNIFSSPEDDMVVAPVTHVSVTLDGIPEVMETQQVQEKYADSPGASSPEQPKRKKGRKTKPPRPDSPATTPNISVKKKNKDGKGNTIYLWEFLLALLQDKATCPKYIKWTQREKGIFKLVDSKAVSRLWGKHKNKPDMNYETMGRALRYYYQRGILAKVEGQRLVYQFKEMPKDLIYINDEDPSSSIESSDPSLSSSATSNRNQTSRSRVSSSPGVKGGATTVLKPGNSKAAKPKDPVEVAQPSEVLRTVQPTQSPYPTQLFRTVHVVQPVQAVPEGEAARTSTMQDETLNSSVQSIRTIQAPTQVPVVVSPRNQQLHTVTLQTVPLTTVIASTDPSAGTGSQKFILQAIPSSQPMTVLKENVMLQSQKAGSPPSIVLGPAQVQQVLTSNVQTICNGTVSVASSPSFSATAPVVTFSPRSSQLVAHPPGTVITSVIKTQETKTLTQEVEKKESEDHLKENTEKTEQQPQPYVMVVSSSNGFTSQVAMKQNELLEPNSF
Assay [5] deals with T4, EHF (Homo sapiens, UniProt Q9NZC4 1-300).
T4 sequence: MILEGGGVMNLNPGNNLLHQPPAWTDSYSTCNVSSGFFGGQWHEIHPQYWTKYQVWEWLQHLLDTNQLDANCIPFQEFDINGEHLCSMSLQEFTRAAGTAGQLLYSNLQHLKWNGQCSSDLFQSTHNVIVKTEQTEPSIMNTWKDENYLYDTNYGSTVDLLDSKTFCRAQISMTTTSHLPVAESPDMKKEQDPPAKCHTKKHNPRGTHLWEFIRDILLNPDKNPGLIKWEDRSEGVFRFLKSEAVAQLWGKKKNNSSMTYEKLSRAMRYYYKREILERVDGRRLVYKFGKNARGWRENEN
The gist of the method:
as §1

The target of assay [6] is SPIB (Homo sapiens, UniProt Q01892 1-262). Summed up: as §1
Sequence of SPIB (Q01892 whole entry): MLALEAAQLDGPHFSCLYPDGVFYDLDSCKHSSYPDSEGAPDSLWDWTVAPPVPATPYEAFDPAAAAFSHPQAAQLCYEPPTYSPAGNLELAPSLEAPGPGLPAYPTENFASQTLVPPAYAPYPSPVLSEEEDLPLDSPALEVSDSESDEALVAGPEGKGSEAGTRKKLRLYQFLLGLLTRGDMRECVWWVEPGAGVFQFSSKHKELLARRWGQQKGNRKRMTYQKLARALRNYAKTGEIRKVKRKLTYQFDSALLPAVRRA
The target in assay [7] is T5, ELK3 (Homo sapiens, UniProt P41970 1-407).
T5 sequence: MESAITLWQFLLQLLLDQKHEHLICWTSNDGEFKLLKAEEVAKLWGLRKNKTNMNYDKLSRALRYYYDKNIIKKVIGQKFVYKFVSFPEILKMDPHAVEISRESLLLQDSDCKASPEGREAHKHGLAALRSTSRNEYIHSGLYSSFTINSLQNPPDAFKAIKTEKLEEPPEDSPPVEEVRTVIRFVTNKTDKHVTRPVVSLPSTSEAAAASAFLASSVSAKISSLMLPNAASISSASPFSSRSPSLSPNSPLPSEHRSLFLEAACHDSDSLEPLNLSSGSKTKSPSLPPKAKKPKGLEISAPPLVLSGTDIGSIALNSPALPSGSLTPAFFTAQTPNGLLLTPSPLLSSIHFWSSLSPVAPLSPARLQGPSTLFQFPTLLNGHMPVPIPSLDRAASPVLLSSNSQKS
Summed up:
as §1

Assay [8] addresses ETV5 (Homo sapiens, UniProt P41161 1-510). The gist of the method:
as §1

The target in assay [9] is T6, SPIC (Homo sapiens, UniProt Q8N5J4 1-248).
T6 sequence: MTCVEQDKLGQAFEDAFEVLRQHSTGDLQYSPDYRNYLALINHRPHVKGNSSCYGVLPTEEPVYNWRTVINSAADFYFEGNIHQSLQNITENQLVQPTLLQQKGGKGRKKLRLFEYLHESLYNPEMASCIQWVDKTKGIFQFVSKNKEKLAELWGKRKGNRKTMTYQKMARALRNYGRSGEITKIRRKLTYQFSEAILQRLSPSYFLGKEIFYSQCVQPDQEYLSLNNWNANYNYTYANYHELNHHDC
The gist of the method:
as §1

In assay [10] the target is T7, ELF3 (Homo sapiens, UniProt P78545 1-371).
T7 sequence: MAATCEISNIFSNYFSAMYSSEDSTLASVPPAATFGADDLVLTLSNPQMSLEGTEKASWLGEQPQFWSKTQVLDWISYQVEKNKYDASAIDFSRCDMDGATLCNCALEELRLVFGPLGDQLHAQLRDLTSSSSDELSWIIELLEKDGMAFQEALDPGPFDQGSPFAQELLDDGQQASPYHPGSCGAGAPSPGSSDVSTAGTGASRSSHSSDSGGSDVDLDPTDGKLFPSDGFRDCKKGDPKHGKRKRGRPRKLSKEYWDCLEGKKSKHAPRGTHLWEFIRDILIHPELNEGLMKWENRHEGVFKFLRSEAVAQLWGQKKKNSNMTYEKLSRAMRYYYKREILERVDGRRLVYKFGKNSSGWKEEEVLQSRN
Summed up: as §1

In assay [11] the target is ETV1 (Homo sapiens, UniProt P50549 1-477). Summed up:
as §1

For assay [12], the target named is T8, ERF (Homo sapiens, UniProt P50548 1-548).
T8 sequence: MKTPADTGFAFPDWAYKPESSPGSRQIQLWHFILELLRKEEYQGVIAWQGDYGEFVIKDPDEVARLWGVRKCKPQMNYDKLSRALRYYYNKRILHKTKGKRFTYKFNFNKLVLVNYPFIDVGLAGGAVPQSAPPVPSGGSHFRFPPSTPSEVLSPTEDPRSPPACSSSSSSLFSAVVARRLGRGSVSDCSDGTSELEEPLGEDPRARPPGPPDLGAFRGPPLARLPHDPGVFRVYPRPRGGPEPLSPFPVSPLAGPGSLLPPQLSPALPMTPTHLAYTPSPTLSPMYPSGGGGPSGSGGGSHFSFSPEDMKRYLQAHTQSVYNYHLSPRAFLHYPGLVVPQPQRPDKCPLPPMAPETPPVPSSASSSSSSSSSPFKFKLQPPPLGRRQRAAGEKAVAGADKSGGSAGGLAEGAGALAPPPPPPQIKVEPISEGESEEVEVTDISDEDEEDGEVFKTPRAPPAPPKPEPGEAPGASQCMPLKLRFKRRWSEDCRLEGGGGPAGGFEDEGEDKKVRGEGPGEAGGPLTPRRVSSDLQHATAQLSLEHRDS
Summed up:
as §1

The target of assay [13] is T9, ETV3L (Homo sapiens, UniProt Q6ZN32 1-361).
T9 sequence: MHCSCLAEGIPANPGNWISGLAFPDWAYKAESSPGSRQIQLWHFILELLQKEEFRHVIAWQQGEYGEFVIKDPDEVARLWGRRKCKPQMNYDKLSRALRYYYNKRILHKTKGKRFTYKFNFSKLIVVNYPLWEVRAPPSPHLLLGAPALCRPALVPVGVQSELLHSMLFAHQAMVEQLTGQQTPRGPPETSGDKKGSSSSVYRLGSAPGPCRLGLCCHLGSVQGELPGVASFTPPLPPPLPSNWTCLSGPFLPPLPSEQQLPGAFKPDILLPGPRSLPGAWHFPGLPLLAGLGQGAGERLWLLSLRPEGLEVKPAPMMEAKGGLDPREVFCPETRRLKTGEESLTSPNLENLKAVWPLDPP
Summed up: as §1

The target of assay [14] is T10, ETS2 (Homo sapiens, UniProt P15036 1-469).
T10 sequence: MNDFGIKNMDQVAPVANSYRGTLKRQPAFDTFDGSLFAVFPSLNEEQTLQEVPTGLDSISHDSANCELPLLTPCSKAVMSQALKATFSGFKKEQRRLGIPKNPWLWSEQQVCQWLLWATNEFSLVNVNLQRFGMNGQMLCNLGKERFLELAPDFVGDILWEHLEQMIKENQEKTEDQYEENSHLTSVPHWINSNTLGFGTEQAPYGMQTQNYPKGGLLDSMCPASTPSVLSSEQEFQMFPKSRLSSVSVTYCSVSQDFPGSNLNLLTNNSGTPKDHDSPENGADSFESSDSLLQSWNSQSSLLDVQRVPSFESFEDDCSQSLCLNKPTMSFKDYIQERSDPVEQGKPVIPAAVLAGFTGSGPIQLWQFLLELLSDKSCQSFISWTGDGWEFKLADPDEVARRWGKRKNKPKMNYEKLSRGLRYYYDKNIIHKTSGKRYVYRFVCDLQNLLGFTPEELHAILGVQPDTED
The gist of the method:
as §1

Assay [15] concerns the target T11, SPDEF (Homo sapiens, UniProt O95238 1-335).
T11 sequence: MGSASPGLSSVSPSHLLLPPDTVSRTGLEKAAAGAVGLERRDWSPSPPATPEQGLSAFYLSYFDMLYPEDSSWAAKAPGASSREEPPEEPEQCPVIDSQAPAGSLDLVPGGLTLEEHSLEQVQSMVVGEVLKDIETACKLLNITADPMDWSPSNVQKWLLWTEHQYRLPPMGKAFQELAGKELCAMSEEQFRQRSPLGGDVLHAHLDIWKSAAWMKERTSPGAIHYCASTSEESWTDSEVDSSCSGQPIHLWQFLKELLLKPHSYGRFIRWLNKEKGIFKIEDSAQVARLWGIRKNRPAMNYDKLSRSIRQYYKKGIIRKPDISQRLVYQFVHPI
The gist of the method: as §1

Assay [16] concerns the target T12, ETV3 (Homo sapiens, UniProt P41162-2 1-143).
T12 sequence: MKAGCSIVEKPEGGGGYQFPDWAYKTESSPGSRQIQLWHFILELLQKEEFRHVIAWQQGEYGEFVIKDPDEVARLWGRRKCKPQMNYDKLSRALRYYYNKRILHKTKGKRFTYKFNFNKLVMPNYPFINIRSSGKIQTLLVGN
Summed up:
as §1

For assay [17], the target named is ETV6 (Homo sapiens, UniProt P41212 1-452). The gist of the method:
as §1

Sequence of ETV1 (P50549 whole entry): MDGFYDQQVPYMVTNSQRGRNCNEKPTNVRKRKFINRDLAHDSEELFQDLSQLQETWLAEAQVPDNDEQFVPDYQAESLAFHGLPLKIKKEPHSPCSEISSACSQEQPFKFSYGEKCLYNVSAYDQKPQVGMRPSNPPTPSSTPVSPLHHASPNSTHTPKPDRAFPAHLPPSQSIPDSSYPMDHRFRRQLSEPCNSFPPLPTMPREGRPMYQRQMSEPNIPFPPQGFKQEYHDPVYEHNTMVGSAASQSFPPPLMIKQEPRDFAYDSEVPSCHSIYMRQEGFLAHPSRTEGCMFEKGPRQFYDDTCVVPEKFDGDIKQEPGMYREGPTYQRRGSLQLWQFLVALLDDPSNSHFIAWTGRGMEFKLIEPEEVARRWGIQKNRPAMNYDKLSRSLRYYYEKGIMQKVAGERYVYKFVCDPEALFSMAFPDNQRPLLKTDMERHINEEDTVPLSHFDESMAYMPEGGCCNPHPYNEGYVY
Sequence of ETV6 (P41212 whole entry): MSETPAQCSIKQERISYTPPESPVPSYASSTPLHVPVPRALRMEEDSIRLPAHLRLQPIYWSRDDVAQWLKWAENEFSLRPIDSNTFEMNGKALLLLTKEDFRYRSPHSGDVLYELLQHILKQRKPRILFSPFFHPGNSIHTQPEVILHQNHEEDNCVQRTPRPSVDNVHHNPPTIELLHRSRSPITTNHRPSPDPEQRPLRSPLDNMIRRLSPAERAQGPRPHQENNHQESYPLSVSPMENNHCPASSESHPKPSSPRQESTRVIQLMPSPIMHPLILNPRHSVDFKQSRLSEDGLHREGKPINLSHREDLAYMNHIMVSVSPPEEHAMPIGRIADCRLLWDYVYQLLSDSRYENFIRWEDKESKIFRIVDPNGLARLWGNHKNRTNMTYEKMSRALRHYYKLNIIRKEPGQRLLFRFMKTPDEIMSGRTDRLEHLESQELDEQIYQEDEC
Sequence of ETV5 (P41161 whole entry): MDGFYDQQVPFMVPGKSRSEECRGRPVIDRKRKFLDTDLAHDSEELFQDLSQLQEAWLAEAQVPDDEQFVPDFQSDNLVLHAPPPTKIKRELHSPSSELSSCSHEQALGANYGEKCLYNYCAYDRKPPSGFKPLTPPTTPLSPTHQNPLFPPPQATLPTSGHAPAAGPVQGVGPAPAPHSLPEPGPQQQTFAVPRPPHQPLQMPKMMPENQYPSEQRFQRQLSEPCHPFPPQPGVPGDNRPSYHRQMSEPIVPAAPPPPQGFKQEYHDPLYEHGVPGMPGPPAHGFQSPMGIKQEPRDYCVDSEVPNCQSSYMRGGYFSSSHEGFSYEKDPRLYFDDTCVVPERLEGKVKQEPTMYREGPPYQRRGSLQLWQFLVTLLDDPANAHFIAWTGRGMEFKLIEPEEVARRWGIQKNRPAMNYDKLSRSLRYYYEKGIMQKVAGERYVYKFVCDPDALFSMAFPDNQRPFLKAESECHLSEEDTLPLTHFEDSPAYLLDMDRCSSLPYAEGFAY

Regarding AACGCA, the binding signal in assay [1] was 1.03 fold enrichment (6-mer frequency, TF over GST control); in [2], 1.06 fold enrichment (6-mer frequency, TF over GST control); in assay [3], 1.13 fold enrichment (6-mer frequency, TF over GST control); in [4], 1.06 fold enrichment (6-mer frequency, TF over GST control); in assay [5], 1.04 fold enrichment (6-mer frequency, TF over GST control); in assay [6], 1.04 fold enrichment (6-mer frequency, TF over GST control). In addition, the binding signal in assay [7] is 1.06 fold enrichment (6-mer frequency, TF over GST control); in assay [8], 1.09 fold enrichment (6-mer frequency, TF over GST control); in assay [9], 1.02 fold enrichment (6-mer frequency, TF over GST control); in assay [10] it was 1.03 fold enrichment (6-mer frequency, TF over GST control); in assay [11] it was 1.09 fold enrichment (6-mer frequency, TF over GST control); in [12], 1.16 fold enrichment (6-mer frequency, TF over GST control). In addition, the binding signal was 1.03 fold enrichment (6-mer frequency, TF over GST control) in assay [13]; 1.1 fold enrichment (6-mer frequency, TF over GST control) in assay [14]; 1.05 fold enrichment (6-mer frequency, TF over GST control) in assay [15]; 1.03 fold enrichment (6-mer frequency, TF over GST control) in assay [16]; 1.06 fold enrichment (6-mer frequency, TF over GST control) in assay [17].

Values taken from article PMC7862700, “An all-to-all approach to the identification of sequence-specific readers for epigenetic DNA modifications on cytosine”.
